Compounds with a hit are over-represented: about 19% of the library has one in this group of screens.
HT1080NT lethal: kills 2HG-producing HT-1080-NT fibrosarcoma cells | Potency, µM (top dose mostly 46.1 µM), inactives show top-dose activity, negative = less viability, hits mostly cytotoxic | actives 1.6% (n = 360,000) | AID 686970 | HT-1080-NT fibrosarcoma viability, CellTiter-Glo ATP luminescence, 48 h;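 further: NT is the 2HG producing partner of a matched IDH1 knockdown line; potency means the concentration at half of the fitted maximal effect; 0% = DMSO-treated cells and -100% = media-only wells without cells; nearly all actives have a fitted effect of over 55% in size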
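Toxicity toward the 2HG-producing NT line was scored as %Activity, normalised to DMSO and no-cell wells, from CellTiter-Glo luminescence after 48 hours' treatment.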
IL-1B inflam inh: blocks inflammasome-driven IL-1 beta release; THP-1 LPS/ATP IL-1B secretion, AlphaLISA, 16 h; active compounds read low; AID 743279; activity change, % at 57.5 µM; actives 4.7% (n = 360,000); in the data active means activity change below about -50%; inconclusive means mostly about -30% to -49%
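Secreted IL-1B measured by AlphaLISA bead assay after 16 h compound exposure of THP-1 cells; compounds (final up to 57.5 uM) added 1 h before LPS (250 ng/mL) and ATP (1.25 mM) stimulation; lower signal means less secretion.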
HT1080 IDH1KD tx: toxicity to HT-1080 IDH1 knockdown cells (counter line) | actives 2% (n = 360,000) | HT-1080 IDH1 knockdown viability, ATP luminescence, 48 h | Potency, µM (top dose mostly 46.1 µM), inactives show top-dose activity, negative = toxicity, actives largely listed as cytotoxic;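 further: potency means the concentration at half of the fitted maximal effect; 0% = DMSO wells and -100% = cell-free medium wells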
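HT-1080-IDH1KD cells (IDH1 knocked down), 750/well in RPMI with 5% FBS, treated with compound 48 h at 37 degrees C. Viability by CellTiter-Glo luminescence, normalised to DMSO and no-cell wells; concentration-response curves classed.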
TDP1 cell noCPT: qHTS for Inhibitors of human tyrosyl-DNA phosphodiesterase 1 (TDP1): qHTS in cells in absence of CPT. actives 15% (n = 420,000). Potency, µM (highest dose often 46.2 µM), for the others: at the top dose activity change, negative = growth inhibition, actives largely listed as inhibitors. AID 686978, 2013. DT40 Tdp1-/- hTDP1 cells, no CPT, ATP luminescence, 48 h; further: potency means the concentration at half of the fitted maximal effect; nearly all actives have a fitted effect of over 55% in size
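Seeded 400 DT40-hTDP1 cells/well (vehicle DMSO, no 20 nM CPT); pinned compounds; ≥48 hr at 37 °C; CellTiter-Glo luminescence as viability measure.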
TDP1 cell CPT: growth inhibition of DT40 Tdp1-/-;hTDP1 cells with camptothecin (screen for TDP1 inhibitors); Potency, µM (series often up to 46.2 µM), for inactives: top-dose activity change, negative = growth inhibition, most hits filed as inhibitors; actives 12% (n = 420,000); AID 686979; chicken DT40 Tdp1-/-;hTDP1 cells + 20 nM CPT, ATP luminescence, 48 h; further: potency means the concentration at half of the fitted maximal effect; nearly all actives have a fitted effect of over 55% in size
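Chicken DT40 Tdp1-/- cells complemented with human TDP1, 400 cells/well, exposed to compounds plus 20 nM camptothecin for at least 48 h at 37 C; viability read as ATP content by CellTiter-Glo luminescence.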
* marks the source's active call; other numbers are inactive results; [ ] = dose if it differs, or a comment. Unless noted, the call rests on the fitted dose curve; in most records, active means well fitted curve in the direction sought with a large enough effect; inconclusive means small, poorly fitted or top-dose-only effect, or another doubt; inactive means no such curve, though single readings can be large; an effect the other way counts as inactive or inconclusive. Unless noted, on the % scale 0 is the no-effect control and ±100 the full control effect.

Results for CC1=NC(C(F)(F)F)(C(F)(F)F)C(C#N)=C(C)N1 ?
HT1080NT lethal: -7%; IL-1B inflam inh: 30; HT1080 IDH1KD tx: 8%[9.24 µM]; TDP1 cell noCPT: 4%; TDP1 cell CPT: inconclusive

Results for Cc1ccc(S(=O)(=O)N2CCCC(C(=O)NCCc3ccc(Cl)cc3)C2)cc1 (stereo not drawn) ?
HT1080NT lethal: -26%; IL-1B inflam inh: -16; HT1080 IDH1KD tx: -23%; TDP1 cell noCPT: inconclusive; TDP1 cell CPT: inconclusive

How did C[C@@H]1CN([C@@H](C)CO)C(=O)c2cc(NS(=O)(=O)c3ccc(F)cc3)ccc2O[C@@H](C)CCCCO[C@H]1CN(C)C(=O)NC1CCCCC1 do in these assays?
HT1080NT lethal: -7%; IL-1B inflam inh: -12; HT1080 IDH1KD tx: -5%; TDP1 cell noCPT: inconclusive; TDP1 cell CPT: 23µM*

How did CCOC(=O)c1nc(N/N=C/c2ccccc2)sc1Br do in these assays?
HT1080NT lethal: -26%; IL-1B inflam inh: inconclusive; HT1080 IDH1KD tx: inconclusive; TDP1 cell noCPT: inconclusive; TDP1 cell CPT: 7%

What do the screens show for `COc1ccc2oc(-c3ccc(NC(=O)c4ccc(N5CCOCC5)c([N+](=O)[O-])c4)cc3)nc2c1`?
HT1080NT lethal: 4%; IL-1B inflam inh: 6; HT1080 IDH1KD tx: 6%; TDP1 cell noCPT: 2.1µM*; TDP1 cell CPT: inconclusive

How did COC(=O)c1cccc(C23CC4(C2)[C@H](CN(Cc2cccnc2)[C@@H]4c2ccccc2)C3c2ccc(C(F)(F)F)cc2)c1 (stereo partly drawn) do in these assays?
HT1080NT lethal: 2%; IL-1B inflam inh: 42; HT1080 IDH1KD tx: -3%; TDP1 cell noCPT: 16µM*; TDP1 cell CPT: 16µM*

What do the screens show for `COc1ccccc1CN1CCN(C2CCN(C(=O)Nc3ccccc3)CC2)C(=O)C1=O`?
TDP1 cell noCPT: 3%; TDP1 cell CPT: -17%

Results for COc1ccccc1CNC(=O)Cn1cc2c(n1)-c1c(oc(C(=O)N3CCOCC3)c1C)CC2 ?
TDP1 cell noCPT: 23µM*; TDP1 cell CPT: inconclusive

What do the screens show for `COc1cc(F)ccc1-c1csc(C(O)c2ccccc2)n1` (stereo not drawn)?
HT1080NT lethal: -4%; IL-1B inflam inh: -16; HT1080 IDH1KD tx: -12%; TDP1 cell noCPT: inconclusive; TDP1 cell CPT: 26µM*

What do the screens show for `COc1ccc(C(C(=O)NCC2CCCO2)N(C(=O)CNC(=O)c2cccs2)c2ccc(C)cc2)cc1OC` (stereo not drawn)?
HT1080NT lethal: 24%; IL-1B inflam inh: 6; HT1080 IDH1KD tx: -1%; TDP1 cell noCPT: 7%; TDP1 cell CPT: 12%

How did O=C(CSc1nc2c(c(=O)n1-c1ccccc1)SCC2)NCC1CCCO1 (stereo not drawn) do in these assays?
HT1080NT lethal: 0%; IL-1B inflam inh: 20; HT1080 IDH1KD tx: -1%; TDP1 cell noCPT: -14%; TDP1 cell CPT: 18%

What do the screens show for `Cc1[nH]c2ccccc2c1C(c1ccccn1)N1CCCC1` (stereo not drawn)?
HT1080NT lethal: 8%; IL-1B inflam inh: -25; HT1080 IDH1KD tx: 6%; TDP1 cell noCPT: 16µM*; TDP1 cell CPT: inconclusive

What do the screens show for `CC(C)(C)C(=O)NC(n1cnc2c(N3CCOCC3)ncnc21)C(Cl)(Cl)Cl` (stereo not drawn)?
HT1080NT lethal: 30%; IL-1B inflam inh: 74; HT1080 IDH1KD tx: 12%; TDP1 cell noCPT: -19%; TDP1 cell CPT: -3%

How did COc1ccc(NC(=O)CN(C)C(=O)c2ccccc2SCC(=O)N2CCCC2)cc1 do in these assays?
HT1080NT lethal: 8%; IL-1B inflam inh: 18; HT1080 IDH1KD tx: 0%; TDP1 cell noCPT: -16%; TDP1 cell CPT: -8%

What do the screens show for `CN1C(=O)CSc2ccc(NC(=O)Nc3ccccn3)cc21`?
HT1080NT lethal: -29%; IL-1B inflam inh: -60*; HT1080 IDH1KD tx: inconclusive; TDP1 cell noCPT: inconclusive; TDP1 cell CPT: 29µM*

How did CN(C)CCN(C(=O)C1CCCCC1)c1nc2cc3c(cc2s1)OCCO3 do in these assays?
HT1080NT lethal: -3%; IL-1B inflam inh: inconclusive; HT1080 IDH1KD tx: -7%; TDP1 cell noCPT: 9.2µM*; TDP1 cell CPT: -15%

How did CCc1nnc(NC(=O)CCS(=O)(=O)Cc2ccccc2)s1 do in these assays?
HT1080NT lethal: -3%; IL-1B inflam inh: -6; HT1080 IDH1KD tx: -1%; TDP1 cell noCPT: inconclusive; TDP1 cell CPT: 15µM*

What do the screens show for `COCCCn1c(=N)c(C(=O)NCc2ccc3c(c2)OCO3)cc2c(=O)n3cccc(C)c3nc21`?
HT1080NT lethal: -3%; IL-1B inflam inh: 0; HT1080 IDH1KD tx: -2%; TDP1 cell noCPT: 26%; TDP1 cell CPT: -4%

What do the screens show for `CCC(C)(C)C1CCC2(CC1)NC(=S)N(c1ccccc1)N2` (stereo not drawn)?
HT1080NT lethal: inconclusive; IL-1B inflam inh: 5; HT1080 IDH1KD tx: 18µM*; TDP1 cell noCPT: -7%; TDP1 cell CPT: 15%

How did Cc1sc(NC(=O)/C=C/C(=O)O)c(C(N)=O)c1-c1ccc(C(C)(C)C)cc1 do in these assays?
HT1080NT lethal: inconclusive; IL-1B inflam inh: -91*; HT1080 IDH1KD tx: 21µM*; TDP1 cell noCPT: inconclusive; TDP1 cell CPT: 23µM*

Results for Cn1c(=O)c2c(-c3ccc(Br)cc3)n(CCc3ccccc3)cc2n(C)c1=O ?
TDP1 cell noCPT: inconclusive; TDP1 cell CPT: 15µM*

How did Cc1cccc(-n2ncc3c(N4CCN(c5ccccc5)CC4)ncnc32)c1 do in these assays?
TDP1 cell noCPT: inconclusive; TDP1 cell CPT: 21µM*

How did CC(=O)N1N=C(c2ccc(Cl)cc2)CC1c1ccc([N+](=O)[O-])cc1 (stereo not drawn) do in these assays?
HT1080NT lethal: 1%; IL-1B inflam inh: -13; HT1080 IDH1KD tx: 6%; TDP1 cell noCPT: inconclusive; TDP1 cell CPT: inconclusive

How did COc1ccc(NC(=S)Nc2ccc(OC(F)F)cc2)cn1 do in these assays?
HT1080NT lethal: 10%; IL-1B inflam inh: -5; HT1080 IDH1KD tx: 25%; TDP1 cell noCPT: -1%; TDP1 cell CPT: 6%

Results for Nc1sccc1C(=O)N1CCN(c2ccccc2)CC1 ?
HT1080NT lethal: -10%; IL-1B inflam inh: -7; HT1080 IDH1KD tx: 0%; TDP1 cell noCPT: 16µM*; TDP1 cell CPT: 18µM*

What do the screens show for `CCCCCCCNC(=O)C1(CC2CC(c3ccc(Cl)cc3)=NO2)CCN(C(=O)c2cc(OCC)c(OCC)c(OCC)c2)CC1` (stereo not drawn)?
HT1080NT lethal: 0%; IL-1B inflam inh: -28; HT1080 IDH1KD tx: -9%; TDP1 cell noCPT: 10µM*; TDP1 cell CPT: 21µM*

What do the screens show for `COCc1cc(N2CCN(c3ccccc3F)CC2)nc(-c2ccccc2)n1`?
HT1080NT lethal: 3%; IL-1B inflam inh: 38; HT1080 IDH1KD tx: -8%; TDP1 cell noCPT: 12µM*; TDP1 cell CPT: inconclusive
